Rows were chosen to be rich in hits. Some 2.7% of all compounds tested hit in one or more screens of this group.
Tau fibril ThT = qHTS for Inhibitors of Tau Fibril Formation, Thioflavin T Binding; hit rate 2.1% among 270,000; Potency, µM (doses to about 57.4 µM), hits mostly inhibitors; recombinant tau K18 P301L, heparin-induced fibrillization, ThT fluorescence; AID 1460, 2008; Microtubule-associated protein tau (Homo sapiens), P10636; note: nearly all actives have a fitted effect of over 55% in size
Target sequence (P10636 561-689 P618L limits assumed): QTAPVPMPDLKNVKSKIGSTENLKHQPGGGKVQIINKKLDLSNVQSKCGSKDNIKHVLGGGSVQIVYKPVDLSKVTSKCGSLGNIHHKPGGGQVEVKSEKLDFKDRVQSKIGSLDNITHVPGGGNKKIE
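In this qHTS, human K18 P301L tau is incubated with compound and heparin for 6 hr at 37 C, and Thioflavin T fluorescence then reports fibril load.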
Tau FP inhib = qHTS for Inhibitors of Tau Fibril Formation, Fluorescence Polarization; Microtubule-associated protein tau (Homo sapiens), P10636; K18 P301L tau heparin fibrillization, Alexa594 FP, 6 h; Potency, µM (top dose mostly 57.7 µM), hits mostly inhibitors; hit rate 0.39% among 280,000; AID 1468, 2008; note: nearly all actives have a fitted effect of over 55% in size
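Compound effects on tau fibrillization are measured by Alexa 594 fluorescence polarization (ex 555, em 632 nm). K18 P301L tau is used at 15 uM with 0.24 uM labeled tracer, and 20 uM heparin induces aggregation over 6 hr at 37 C.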
Tau fluor counter = Counterscreen qHTS for Inhibitors of Tau Fibril Formation, Fluorescence Polarization; AID 1463, 2008; hit rate 0.93% among 280,000; Potency, µM (titrated, usually from 57.7 µM); tau K18 P301L Alexa594 fluorescence, heparin fibrillization; note: nearly all actives have a fitted effect of over 55% in size
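Human tau K18 P301L (15 uM unlabeled, 0.24 uM Alexa 594-labeled) in 100 mM sodium acetate pH 7 with 20 uM heparin, 6 hr at 37 C. ThT 30 uM added, 1 hr ambient; Alexa 594 FP and total fluorescence read at 555/632 nm.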
Coupling enz = qHTS Assay for Inhibitors of Fructose-1,6-bisphosphate Aldolase from Giardia Lamblia: Coupling assay counterscreen; coupling enzyme system counterscreen, AmpLite Red fluorescence; activity change, negative = inhibition, % at 58.2 µM, hits read low; hit rate 0.67% among 290,000; in the data active = activity change below about -30%
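Counterscreen lacking aldolase: glyceraldehyde-3-phosphate coupling-enzyme reagent preincubated 10 min at RT with compound (at 57.5 uM final), then substrate/coupling system with AmpLite Red added; fluorescence read at 525/598 nm after 20 min RT.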
Of the large screens only hits and unclear results are named; the others gave an inactive call; [ ] = another dose, or the depositor's remark. Unless noted, calls come from the whole dose curve; as a rule, active = well fitted curve in the direction sought with a large enough effect; inconclusive = small, poorly fitted or top-dose-only effect, or another doubt; inactive = no such curve, though single readings can be large; an effect the other way counts as inactive or inconclusive.

Cc1ccccc1OCC(=O)Nc1sc2c(c1C(=O)OC(C)C)CCCC2	none (no result: Coupling enz)
O=C(O)c1cc(/C=C/c2ccc(N3CCOCC3)c([N+](=O)[O-])c2)nc2ccccc12	Tau fibril ThT 14.1µM
CC1CCCCN1c1cc2c(cc1F)c(=O)c(S(=O)(=O)c1ccccc1)cn2Cc1ccccc1 (configuration not stated)	none (no result: Coupling enz)
O=C(c1cnc2cc(-c3ccccc3)nn2c1)c1cc([N+](=O)[O-])ccc1O	Tau fibril ThT inconclusive (no result: Coupling enz)
CCN(c1ccccc1)c1cc2ccccc2c(=O)[nH]1	Coupling enz -34 (no result: Tau fibril ThT, Tau FP inhib, Tau fluor counter)
Cc1ccc2oc(=O)c3cc(C(=O)Nc4ccccc4C(N)=O)sc3c2c1	none (no result: Coupling enz)
CCOc1cc(NC(=O)c2ccccn2)c(OCC)cc1NC(=O)c1ccccc1	Tau FP inhib inconclusive
N#CC(C#N)=NNc1ccc(S(=O)(=O)N2CCCCC2)cc1	Tau fibril ThT 16µM, Tau fluor counter inconclusive
O=C(Cc1csc(N2CCOCC2)n1)N/N=C/c1ccc(O)c(O)c1O	Tau fibril ThT 16µM, Tau FP inhib 32µM, Tau fluor counter inconclusive, Coupling enz -61
Cc1nc2ccn(Cc3cccs3)c(=O)c2cc1C(=O)Nc1ccccc1	none (no result: Coupling enz)
CC(C)(C)C(=O)N1CCN(c2ccc(NC(=O)c3ccc([N+](=O)[O-])o3)cc2)CC1	none (no result: Tau fibril ThT, Tau FP inhib, Tau fluor counter)
CC1CCC(C(C)C)C2=C1C(C#N)(C#N)C(C#N)(C#N)C(c1ccccc1)N2 (configuration not stated)	Tau fibril ThT 22µM, Tau fluor counter inconclusive
O=C1C2=CC[C@@H]3C(=O)N(c4ccc(F)cc4F)C(=O)[C@H]3[C@H]2[C@H](O)[C@H]2O[C@H]12	Tau fibril ThT 4.5µM, Tau FP inhib inconclusive
O=C(/C=C/c1ccco1)Nc1ccc(N2CCCC2)cc1	Tau fibril ThT 2.2µM
O=C(O)/C=C\C(=O)Nc1ccc(N2CCN(c3cccc(Cl)c3)CC2)cc1	Tau fibril ThT inconclusive
COc1ccccc1-c1cc(C(=O)NC2CCCC2)no1	none (no result: Tau fibril ThT, Tau FP inhib, Tau fluor counter)
Cc1cc2nc(CSc3ccccc3)cc(=O)n2[nH]1	Coupling enz -31
COc1ccc(NS(=O)(=O)c2cc(NC(=O)c3ccccc3F)ccc2N2CCCC2)cc1	Tau fluor counter inconclusive
NC(=S)N/N=C/c1coc2cc(Br)ccc2c1=O	Tau fibril ThT 15.8µM, Tau fluor counter inconclusive
Cc1cc(N2CCOCC2)nc2ccc(Cl)cc12	none (no result: Tau fibril ThT, Tau FP inhib, Tau fluor counter)
COC(=O)C1=C(C)N(C)C(=O)NC1c1c(OC)ccc2ccccc12 (configuration not stated)	none (no result: Tau fibril ThT, Tau FP inhib, Tau fluor counter)
COC(=O)Cc1ccc(NC(=S)NCCSc2ccc(Cl)cc2)cc1	Tau FP inhib inconclusive, Tau fluor counter 7.9µM[quencher]
O=C(/C=C/c1ccc(Cl)c(Cl)c1)N1CCOCC1	none (no result: Tau fibril ThT, Tau FP inhib, Tau fluor counter)
Nc1cc(-c2ccc(Br)cc2)nn1S(=O)(=O)c1cccc2nsnc12	Tau fibril ThT inconclusive, Tau fluor counter 13µM[quencher]
COc1cccc(Nc2ncc3ncc(=O)n(CCc4ccccc4)c3n2)c1	none (no result: Tau fibril ThT, Tau FP inhib, Tau fluor counter)
CC(C)CSC1=NSC2=NC(=O)/C(=C\c3coc4ccccc4c3=O)C(=N)N12	Tau fibril ThT 28.2µM, Tau FP inhib inconclusive, Tau fluor counter inconclusive
Cc1ccccc1N=C1NN=C(c2ccccc2F)CS1	Tau fibril ThT 28µM, Tau FP inhib inconclusive
COc1ccc(OC)c(NC2=C(c3ccccc3)C(=O)c3ccccc32)c1	Tau fibril ThT 14µM, Tau fluor counter inconclusive (no result: Coupling enz)
CCOC(=O)Cc1ccc(NC(=O)NCc2cccn2Cc2ccccc2)cc1	Tau fluor counter inconclusive (no result: Coupling enz)
CC[C@H](C)[C@H](NC(=O)[C@H](CCCNC(=N)N)NC(=O)[C@@H]1CCCN1C(=O)[C@H](Cc1ccccc1)NC(=O)[C@H](Cc1cnc[nH]1)NC(=O)[C@H](CCCNC(=N)N)NC(=O)[C@@H](NC(=O)[C@H](C)NC(=O)[C@H](CCC(=O)O)NC(=O)[C@H](CC(N)=O)NC(=O)[C@@H](N)CCCCN)C(C)C)C(=O)N[C@@H](Cc1c[nH]c2ccccc12)C(=O)N[C@@H](CC(C)C)C(=O)O	none (no result: Tau fibril ThT, Tau FP inhib, Tau fluor counter)
COC(=O)c1ccc([C@H]2Nc3ccc(S(=O)(=O)Nc4cccc(C)c4)cc3[C@H]3C=CC[C@H]32)cc1	Tau fibril ThT inconclusive, Tau fluor counter inconclusive (no result: Coupling enz)
COc1ccc(/C=N/Nc2ccc(C(=O)O)cc2)cc1Br	Tau fibril ThT 7.1µM, Tau fluor counter inconclusive
O=C(NNc1nc2cc3c(cc2s1)OCCO3)c1ccc(F)cc1	Tau fibril ThT inconclusive
Cc1ccccc1NC(=O)c1sc2nc(-c3ccncc3)ccc2c1N	Tau fibril ThT 5µM, Tau fluor counter 10µM[quencher] (no result: Coupling enz)
COc1ccccc1-c1nnc(C2CCN(C(=O)c3cccc(C)c3)CC2)o1	none (no result: Coupling enz)
CNc1nc(Nc2ccc(C)c(Cl)c2)c2cnn(C)c2n1	none (no result: Tau fibril ThT, Tau FP inhib, Tau fluor counter)

High-throughput results as filed in PubChem.
